This is a sample that favours compounds with a hit; in the whole collection about 1.5% have one here.
CCHF vOTU inh: blocks the CCHF virus ovarian tumor domain protease; CCHFV vOTU protease, Pep-AMC fluorescence; inhibition, % at 11.5 µM; 0.55% of 370,000 active; AID 651958; in the data active = inhibition above about 30%; also: 0% = vehicle wells with enzyme and 100% = no enzyme wells
TcdB GH inh: blocks C. difficile toxin B glycohydrolase activity; P18177; 0.24% of 350,000 active; TcdB glycohydrolase enzymatic assay, plate reader; inhibition, % at 9.99 µM; in the data active = inhibition above about 10%
VHR inh abs: inhibitors of human VHR1 phosphatase (DUSP3); recombinant VHR phosphatase, pNPP absorbance; inhibition, % at 13.3 µM; 0.52% of 290,000 active; in the data active = inhibition above about 50%
PrPC surface inh: inhibitors of human cell surface prion protein PrPC; P04156; TR-FRET read-out; 0.43% of 370,000 active; inhibition, % at 13.8 µM; AID 720596; in the data active = inhibition above about 24%; also: 0% = median of the test wells and 100% = reference compound wells
SSB-PriA inh: inhibitors of Klebsiella pneumoniae PriA binding to SSB C-terminal tail; AlphaScreen SSBct-PriA binding, biotinylated peptide; inhibition, % at 33 µM; 0.6% of 430,000 active; in the data active = inhibition mostly above about 37%, no sharp cut-off; inactive = mostly below about 20%;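 also: plate controls were negative control peptide for no effect and reference peptide for full effect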
BH1578 lux ind: quorum light induction in luxS cqsA deficient V. cholerae; V. cholerae BH1578 lux reporter, luminescence, 6 h; activation, % at 18.7 µM; 0.16% of 350,000 active; AID 588436; in the data active = activation mostly above about 9.7%, no sharp cut-off
Starred values were filed as active, the others as inactive; i = inactive; nt = not tested or not shown.

SMILES	CCHF vOTU inh	TcdB GH inh	VHR inh abs	PrPC surface inh	SSB-PriA inh	BH1578 lux ind
O=C(Nc1nc(-c2ccn(S(=O)(=O)c3ccccc3)c2)cs1)c1ccc(Cl)cc1	nt	nt	nt	nt	6	nt
COc1ccc(-c2noc(-c3ccc(=O)n(Cc4cc(=O)n5ccccc5n4)n3)n2)cc1F	nt	nt	nt	nt	-7	nt
O=C(Nc1nnc(C2CCCO2)o1)C1COc2ccccc2O1 (stereo not drawn)	nt	nt	nt	nt	75*	nt
CC(C)NS(=O)(=O)c1ccc(Oc2ncc(C(F)(F)F)cc2Cl)cc1	14	nt	-13	10	-1	-1
Cc1c(C(=O)N(Cc2ccc(N(C)C)cc2)CC2CCCO2)oc2ccccc12 (stereo not drawn)	20	-7	9	15	57*	-1
CN1/C(=C/C(=S)NC(=O)C2(C)CC2(Cl)Cl)C(C)(C)c2ccccc21 (stereo not drawn)	9	0	17	18	71*	i
COC(=O)c1ccc(NC(=O)CCN2C(=O)c3ccccc3S2(=O)=O)cc1	nt	nt	nt	nt	-1	nt
COc1ccc(-c2ccc(=O)n(CCN3CCN(S(=O)(=O)c4ccc(Cl)s4)CC3)n2)cc1	nt	nt	nt	nt	-10	nt
CN1CCc2cc(C(CNC(=O)NC(C)(C)C)N3CCCC3)ccc21 (stereo not drawn)	nt	nt	nt	nt	-7	nt
CC1CCN(C(=O)CSc2nc3ccccc3s2)CC1	-4	nt	2	1	-6	5
O=P1(c2ccccc2)Nc2ccccc2N1c1ccccc1 (stereo not drawn)	7	2	nt	-7	57*	i
Cn1nnnc1SCSc1nnnn1C	-6	nt	0	-4	-7	nt
Cc1oc(-c2ccccc2)cc1C(=O)Nc1ccccc1	-3	nt	13	2	-15	17*
COc1ccc(Br)cc1CNc1ccc2[nH]c(=O)[nH]c2c1	5	1	23	7	39*	-1
COc1ccccc1N1CCN(C2CCCN(C(=O)CCN3CCCCO3)C2)CC1 (stereo not drawn)	9	-1	51*	-1	-7	-3
COC(=O)[C@]12C[C@H](CC(=O)NCc3ccc(C)o3)C(=O)N(Cc3ccco3)C1=C[C@H](C(C)C)O[C@@H]2C1CC1	3	nt	nt	19	nt	nt
Nc1nc(-c2ccccn2)nc2ccccc12	nt	nt	nt	nt	140*	nt
O=C(Nc1nc(-c2ccccc2)c(C(=O)c2ccccc2)s1)c1ccc(Cl)cc1	nt	nt	nt	nt	3	nt
N#C/C(=C\c1ccc(N2CCOCC2)o1)C(=O)Nc1ccc(O)cc1	27	19*	11	-47	2	i
COc1cc2c(ccc3cc(OC)c(OC)c(O)c32)cc1O	-1	4	53*	4	4	0
O=C(NC1CCCC(O)C1)c1cccc(Br)c1 (stereo not drawn)	nt	nt	nt	nt	1	nt
CCC(CO)Oc1cc(NCc2ccc(C)c(C)c2)c2ncn(C(C)C)c2c1 (stereo not drawn)	12	0	nt	2	36	i
O=C1CCc2cc(NS(=O)(=O)c3ccccc3Br)ccc2N1Cc1ccccc1	nt	nt	nt	nt	5	nt
O=C(N/N=C/c1ccccn1)c1ccc([N+](=O)[O-])cc1Cl	4	11*	6	-25	nt	i
CC(=NNC(=S)N1CC2CCC(CC2)C1)c1nccs1	4	1	nt	-9	57*	-2
SMILES	CCHF vOTU inh	TcdB GH inh	VHR inh abs	PrPC surface inh	SSB-PriA inh	BH1578 lux ind
Cc1ccccc1OCc1nnc(SCC(=O)Nc2ccc3c(c2)oc2ccccc23)n1C	-16	nt	-9	-1	9	i
O=C(CNC(=O)c1cccs1)N/N=C\c1c[nH]c2ccccc12	nt	nt	nt	nt	3	nt
Brc1cc(-c2ccccn2)nc(-c2ccccn2)c1	nt	nt	nt	nt	58*	nt
O=C(NCCCn1ccnc1)c1cccc(Br)c1	3	1	53*	5	-16	-1
CCOC(=O)C1CCN(c2ccc(S(=O)(=O)Cc3ccc(Cl)cc3)nn2)CC1	nt	nt	nt	nt	-16	nt
COc1ccc(CCC(=O)N2CCC(CSC3=NCCS3)CC2)cc1	nt	nt	nt	nt	-18	nt
CS(=O)(=O)N1CC(C(=O)N2CCN(c3cccc(Cl)c3Cl)CC2)C1	nt	nt	nt	nt	-9	nt
CCOc1ccc(-c2noc(-c3nnn(-c4cccc(C(F)(F)F)c4)c3N)n2)cc1	nt	nt	nt	nt	-9	nt
COCCNc1cc(N)c([N+](=O)[O-])cc1[N+](=O)[O-]	11	11*	2	-28	3	i
COc1cc(CNc2ccc3[nH]c(=O)[nH]c3c2)ccc1OCc1ccccc1	1	2	12	3	41*	i

High-throughput results (PubChem BioAssay)
